Measured values: PubChem BioAssay AID1159580 (chemical genetic matrix, 2015)
“And” between values parts separate entries of the source, which are not always exact repeats. Equal entries are not always repeated. In all, about 5,500 compounds went through this assay and about 2,000 (36%) were called active. About 18% were inconclusive and are not listed. No stated cut-off is given here; in the data, active means normalized growth mostly below about 0.91 (no sharp cut-off); inconclusive means no clear call, values can overlap the other calls; inactive means mostly above about 0.92. Some of the results follow.

Experiment: chemical genetic growth profiling, strain panel (AID 1159580);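 further: tested at 20 µM; growth read once vehicle control cultures reached saturation at 30 °C; 1 = growth at the plate median or of vehicle wells; lower values mean less growth of the strain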
Details: S. cerevisiae deletion strains, growth OD

Measured: normalized growth

O=C(O)/C=C(\CC(=O)O)C(=O)O
inactive: locus YAL013W, strain DEP1, active compounds read low 0.995 | locus YAL021C, strain ccr4, active compounds read low 0.998 | locus YAL026C, strain drs2, active compounds read low 1 | locus YAL030W, strain snc1, active compounds read low 0.993 | locus YBL061C, strain skt5, active compounds read low 0.994 | locus YBR009C, strain hhf1, active compounds read low 1 | locus YBR021W, strain FUR4, active compounds read low 0.981 | locus YBR023C, strain chs3, active compounds read low 0.992 | locus YBR171W, strain sec66, active compounds read low 0.989 | locus YBR229C, strain ROT2, active compounds read low 0.993 | locus YBR231C, strain swc5, active compounds read low 0.998 | locus YBR279W, strain paf1, active compounds read low 1.01 | locus YCL011C, strain gbp2, active compounds read low 1 | locus YCL016C, strain dcc1, active compounds read low 1.01 | locus YCL029C, strain bik1, active compounds read low 0.968 | locus YCL061C, strain MRC1, active compounds read low 0.987 | locus YCL069W, strain vba3, active compounds read low 1 | locus YCR088W, strain abp1, active compounds read low 0.99 | locus YDL005C, strain med2, active compounds read low 0.98 | locus YDL035C, strain GPR1, active compounds read low 1 | locus YDL040C, strain nat1, active compounds read low 0.985 | locus YDL074C, strain BRE1, active compounds read low 0.998 | locus YDL101C, strain DUN1, active compounds read low 1 | locus YDL134C, strain PPH21, active compounds read low 1.01 | locus YDL185W, strain tfp1, active compounds read low 1 | locus YDL192W, strain arf1, active compounds read low 0.997 | locus YDR001C, strain nth1, active compounds read low 0.995 | locus YDR069C, strain doa4, active compounds read low 1.01 | locus YDR101C, strain arx1, active compounds read low 0.991 | locus YDR137W, strain rgp1, active compounds read low 1.02 | locus YDR159W, strain sac3, active compounds read low 0.96 | locus YDR162C, strain NBP2, active compounds read low 1.05 | locus YDR195W, strain ref2 0.969 | locus YDR297W, strain sur2, active compounds read low 0.996 | locus YDR318W, strain mcm21, active compounds read low 0.981 | locus YDR334W, strain swr1, active compounds read low 0.981 | locus YDR335W, strain msn5, active compounds read low 0.999 | locus YDR388W, active compounds read low 0.973 | locus YDR392W, strain spt3, active compounds read low 0.992 | locus YDR502C, strain sam2, active compounds read low 0.984 | locus YEL003W, strain gim4, active compounds read low 1 | locus YEL037C, strain rad23, active compounds read low 0.994 | locus YEL061C, strain CIN8 (second series), active compounds read low 1 | locus YEL061C, strain CIN8, active compounds read low 0.996 | locus YER015W, strain faa2, active compounds read low 0.998 | locus YER016W, strain bim1, active compounds read low 0.984 | locus YER110C, active compounds read low 0.982 | locus YER111C, strain swi4, active compounds read low 0.991 | locus YER155C, strain BEM2 (second series), active compounds read low 0.983 | locus YER155C, strain BEM2, active compounds read low 0.989 | locus YER167W, strain BCK2, active compounds read low 0.978 | locus YFR010W, strain ubp6, active compounds read low 0.991 | locus YGL078C, strain dbp3, active compounds read low 0.984 | locus YGL086W, strain mad1, active compounds read low 0.987 | locus YGL167C, strain pmr1, active compounds read low 0.986 | locus YGL173C, strain kem1, active compounds read low 0.997 | locus YGL227W, strain vid30, active compounds read low 0.98 | locus YGL240W, strain doc1, active compounds read low 0.974 | locus YGL248W, strain PDE1, active compounds read low 1.03 | locus YGL253W, strain hxk2, active compounds read low 1 | locus YGR135W, strain pre9, active compounds read low 1.02 | locus YGR252W, strain gcn5, active compounds read low 1.03 | locus YHR013C, strain ard1, active compounds read low 0.999 | locus YHR027C, strain rpn1, active compounds read low 0.993 | locus YHR030C, strain SLT2, active compounds read low 0.987 and 1.01 | locus YHR079C, strain IRE1 (second series), active compounds read low 0.968 | locus YHR079C, strain IRE1, active compounds read low 1.01 | locus YHR094C, strain hxt1, active compounds read low 0.968 | locus YHR129C, strain ARP1, active compounds read low 1 | locus YHR142W, strain chs7, active compounds read low 1.01 | locus YHR200W, strain rpn10, active compounds read low 0.991 | locus YIL066C, strain RNR3, active compounds read low 1.01 | locus YIL073C, strain SPO22, active compounds read low 0.952 | locus YIL125W, strain kgd1, active compounds read low 0.979 | locus YIR030C, strain dcg1, active compounds read low 0.97 | locus YJL092W, strain hpr5, active compounds read low 0.994 | locus YJL095W, strain BCK1 (second series), active compounds read low 0.997 | locus YJL095W, strain BCK1, active compounds read low 1.05 and 1 | locus YJL115W, strain asf1, active compounds read low 0.998 | locus YJL129C, strain trk1, active compounds read low 0.996 | locus YJL134W, strain LCB3, active compounds read low 0.993 | locus YJL154C, strain vps35, active compounds read low 0.994 | locus YJL164C, strain tpk1, active compounds read low 1.02 | locus YJL166W, strain qcr8, active compounds read low 0.998 | locus YJL168C, strain set2, active compounds read low 0.969 | locus YJL187C, strain SWE1 (second series), active compounds read low 1.02 | locus YJL187C, strain SWE1, active compounds read low 0.997 | locus YJR043C, strain POL32, active compounds read low 1 | locus YJR066W, strain TOR1, active compounds read low 0.972 | locus YJR075W, strain HOC1, active compounds read low 1.03 | locus YKL009W, strain mrt4, active compounds read low 0.957 | locus YKL068W, active compounds read low 0.981 | locus YKL085W, strain MDH1 (second series), active compounds read low 0.989 | locus YKL085W, strain MDH1, active compounds read low 0.989 | locus YKL160W, strain elf1, active compounds read low 0.993 | locus YKR001C, strain vps1, active compounds read low 0.956 | locus YKR026C, strain gcn3, active compounds read low 0.993 | locus YKR091W, strain srl3, active compounds read low 0.999 | locus YLL001W, strain dnm1, active compounds read low 1.01 | locus YLL026W, active compounds read low 0.988 | locus YLL041C, strain sdh2, active compounds read low 1 | locus YLR027C, strain aat2, active compounds read low 0.996 | locus YLR039C, strain RIC1, active compounds read low 1.02 | locus YLR058C, strain SHM2, active compounds read low 1.01 | locus YLR102C, strain apc9, active compounds read low 0.974 | locus YLR113W, strain HOG1, active compounds read low 1.01 | locus YLR221C, strain rsa3, active compounds read low 0.976 | locus YLR258W, strain gsy2, active compounds read low 0.986 | locus YLR262C, strain YPT6 (second series), active compounds read low 1.01 | locus YLR262C, strain YPT6, active compounds read low 1.02 | locus YLR268W, strain sec22, active compounds read low 0.977 | locus YLR320W, strain mms22, active compounds read low 0.982 | locus YLR330W, strain CHS5, active compounds read low 0.99 | locus YLR342W, strain FKS1 (second series), active compounds read low 0.99 | locus YLR342W, strain FKS1, active compounds read low 0.987 | locus YLR357W, strain rsc2, active compounds read low 0.991 | locus YLR370C, strain arc18, active compounds read low 0.997 | locus YLR371W, strain rom2, active compounds read low 0.972 | locus YLR384C, strain iki3, active compounds read low 0.984 | locus YLR418C, strain cdc73, active compounds read low 1.01 | locus YML016C, strain PPZ1, active compounds read low 0.986 | locus YML032C, strain rad52, active compounds read low 0.986 | locus YML120C, strain ndi1, active compounds read low 1 | locus YML124C, strain tub3, active compounds read low 0.97 | locus YMR058W, strain fet3, active compounds read low 0.997 | locus YMR078C, strain ctf18, active compounds read low 0.975 | locus YMR125W, strain sto1, active compounds read low 0.997 | locus YMR129W, active compounds read low 0.996 | locus YMR205C, strain PFK2, active compounds read low 1.01 | locus YMR223W, strain ubp8, active compounds read low 0.996 | locus YMR231W, strain pep5, active compounds read low 0.967 | locus YMR307W, strain GAS1, active compounds read low 1.06 | locus YNL067W, strain RPL9B, active compounds read low 1.03 | locus YNL071W, strain lat1, active compounds read low 1 | locus YNL128W, strain TEP1, active compounds read low 1 | locus YNL153C, strain GIM3, active compounds read low 1.04 | locus YNL183C, strain NPR1, active compounds read low 0.979 | locus YNL209W, strain ssb2, active compounds read low 1 | locus YNL233W, strain BNI4, active compounds read low 1.02 | locus YNL248C, strain rpa49, active compounds read low 0.995 | locus YNL250W, strain rad50, active compounds read low 0.982 | locus YNL271C, strain bni1, active compounds read low 0.972 | locus YNL298W, strain CLA4, active compounds read low 0.978 | locus YNL307C, strain MCK1, active compounds read low 0.982 | locus YNL322C, strain KRE1 (second series), active compounds read low 0.99 | locus YNL322C, strain KRE1, active compounds read low 0.998 | locus YNR049C, strain mso1, active compounds read low 0.992 | locus YNR052C, strain pop2, active compounds read low 0.971 | locus YOL006C, strain TOP1, active compounds read low 0.969 | locus YOL012C, strain htz1 0.984 | locus YOL147C, strain pex11, active compounds read low 0.986 | locus YOR001W, strain rrp6, active compounds read low 0.969 | locus YOR061W, strain CKA2, active compounds read low 0.988 | locus YOR069W, strain VPS5, active compounds read low 0.989 | locus YOR070C, strain gyp1, active compounds read low 0.981 | locus YOR080W, strain dia2, active compounds read low 0.985 | locus YOR083W, strain WHI5, active compounds read low 1.01 | locus YOR106W, strain vam3, active compounds read low 1.01 | locus YOR136W, strain idh2, active compounds read low 0.98 | locus YOR144C, strain elg1, active compounds read low 0.984 | locus YOR184W, strain ser1, active compounds read low 0.999 | locus YOR231W, strain MKK1, active compounds read low 1.05 | locus YOR265W, strain rbl2, active compounds read low 0.995 | locus YOR270C, strain vph1, active compounds read low 1.04 | locus YOR290C, strain snf2, active compounds read low 0.964 | locus YOR316C, strain cot1, active compounds read low 0.97 | locus YPL051W, strain arl3, active compounds read low 0.989 | locus YPL055C, strain LGE1, active compounds read low 1.03 | locus YPL078C, strain atp4, active compounds read low 1 | locus YPL106C, strain sse1, active compounds read low 0.997 | locus YPL240C, strain hsp82, active compounds read low 0.996 | locus YPL241C, strain CIN2, active compounds read low 0.993 | locus YPL256C, strain CLN2, active compounds read low 1 | locus YPR119W, strain clb2, active compounds read low 0.957 | locus YPR141C, strain kar3, active compounds read low 0.975 | locus YPR163C, strain tif3, active compounds read low 0.984 | locus YPR167C, strain met16, active compounds read low 0.951 | strain wtn01, active compounds read low 0.954
